Only a selection was taken, and hits are over-represented in it overall.
mHTT CaM bind = mHTT-calmodulin interaction abrogation; 190,000 compounds, 3.6% hits; AlphaScreen His-mHTT/GST-CaM binding, luminescence; AID 1671202; P42858; inhibition, % at 15 µM;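 further: 0% = both proteins with DMSO and 100% = one protein alone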
Pf apPOL inh = Pf-apPOL DNA polymerase inhibition; AID 1794808; inhibition, % at 10 µM; Recombinant Pf-apPOL, molecular beacon fluorescence, 1.5 h; 210,000 compounds, 0.25% hits
The depositor's hits bear a star; ! = not active in a repeat. No stated cut-off is given here; in the data, active means inhibition above about 50%; inactive means the rest.

COc1ccc(Cl)cc1NS(=O)(=O)c1ccc2c(c1)CCN2C(=O)C1CC1 was read as mHTT CaM bind 2.0 and Pf apPOL inh 17.6.
Screening CCc1ccc(C2(O)CC(C(F)(F)F)=NN2C(=O)c2cccc(Br)c2)cc1 (stereo not drawn) returned mHTT CaM bind 4.0 and Pf apPOL inh -5.3.
`CNC(=O)N1CCCC(c2cccc(C(=O)N3CCN(c4cc(C)ccc4C)CC3)c2)C1` (stereo not drawn) gave mHTT CaM bind 80.1* and Pf apPOL inh -5.5.
`CCCC1c2ccc(C)n2CCN1C(=O)Nc1ccc(Cl)cc1` (stereo not drawn) gave mHTT CaM bind 50.5* and Pf apPOL inh -3.8.
CC1CCc2c(sc3nc4c5ccccc5c(NCc5ccco5)nn4c(=O)c23)C1 (stereo not drawn) was read as mHTT CaM bind 35.1 and Pf apPOL inh 0.1.
Screening CCCC(=O)N1CCCC(c2ccnc(-c3ccc(F)cc3)n2)C1 (stereo not drawn) returned mHTT CaM bind 1.8 and Pf apPOL inh -5.5.
Screening O=C(CCSc1ccc(Cl)cc1)N1CCN(c2ccc(F)cc2)CC1 returned mHTT CaM bind 15.2 and Pf apPOL inh -6.3.
Screening COc1cc(O)c(C(CCN2CCCC2)c2ccc(N(C)C)cc2)c(OC)c1 (stereo not drawn) returned mHTT CaM bind 60.5* and Pf apPOL inh -4.0.
For CCCN(CC1CC1)c1cc2c(c3c1ccn3C)C1CCC2O1 (stereo not drawn) the results were mHTT CaM bind 39.8 and Pf apPOL inh -4.3.
`Cc1nccn1CC(O)Cn1c2ccc(Cl)cc2c2cc(Cl)ccc21` (stereo not drawn) gave mHTT CaM bind 99.6* and Pf apPOL inh 3.2.
`O=C1OCCN1C(=O)[C@H]1[C@H](c2ccc([N+](=O)[O-])cc2)C(c2ccccc2)=NN1c1ccc(Br)cc1` gave mHTT CaM bind 49.7 and Pf apPOL inh -6.0.
`O=C(Nc1ccc(SCc2ccccc2F)nn1)c1cccs1` gave mHTT CaM bind -19.9 and Pf apPOL inh -6.8.
Screening CCN1CCN(C(=O)CCC2CCCN(C(=O)Nc3cccc(F)c3)C2)CC1 (stereo not drawn) returned mHTT CaM bind 17.6 and Pf apPOL inh -5.9.
For CC1(C(=O)NCc2ccc(F)cc2)CCCN(S(=O)(=O)c2ccc(F)c(Cl)c2)C1 (stereo not drawn) the results were mHTT CaM bind 94.7* and Pf apPOL inh 0.3.
Screening COc1ccc(C)cc1NC(=O)C1c2cc(OC)c(OC)cc2C(=O)N2CCc3ccccc3C12 (stereo not drawn) returned mHTT CaM bind 57.0* and Pf apPOL inh -7.8.
Screening OC(COc1ccc(I)cc1)Cn1cnc2ccccc21 (stereo not drawn) returned mHTT CaM bind 86.5* and Pf apPOL inh -4.0.
COc1cc(/C=C2/C(=O)N(c3ccc(Cl)c(Cl)c3)N=C2C)ccc1OCC(=O)O was read as mHTT CaM bind 51.0* and Pf apPOL inh -7.4.
Cc1cc(C)n(-c2nc(N3CCOCC3)nc(C)c2[N+](=O)[O-])n1 was read as mHTT CaM bind -1.0 and Pf apPOL inh 68.9*!.
For COc1ccc(-c2nc3n(n2)C(c2ccc4c(c2)OCO4)C2=C(CCCC2=O)N3)cc1OC (stereo not drawn) the results were mHTT CaM bind 21.8 and Pf apPOL inh -1.8.
For O=C1OC(c2cc(Cl)ccc2Cl)=N/C1=C\c1ccco1 the results were mHTT CaM bind 3.0 and Pf apPOL inh 85.6*.
CCN1CCN(c2ncc3c(n2)CCN(Cc2cccc(F)c2F)C3)CC1 was read as mHTT CaM bind 32.0 and Pf apPOL inh 5.0.
`CCn1ccc2sc(C)c(C(=O)N3CCN(c4ccc(F)cc4)CC3)c2c1=O` gave mHTT CaM bind 54.9* and Pf apPOL inh -2.9.
For O=C(NCc1ccccn1)C1Cc2ccccc2N2CCN(c3ccccc3)CC12 (stereo not drawn) the results were mHTT CaM bind 37.5 and Pf apPOL inh -11.5.
`CC1CC(=O)Nc2c1c(NC(=O)c1cc(-c3ccc(F)cc3)n[nH]1)nn2C` (stereo not drawn) gave mHTT CaM bind 0.6 and Pf apPOL inh -7.2.
COc1ccccc1NC(=O)c1c(NCc2ccc(OC)c(OC)c2)sc2c1CCC2 was read as mHTT CaM bind 27.0 and Pf apPOL inh -14.7.
`COc1nc(Nc2ccc(C)cc2)nc(OC)n1` gave mHTT CaM bind 0.9 and Pf apPOL inh -3.2.
`Cc1ccc(C2=NN(C(=O)CN(C)C(=O)C3CC3)C(c3ccccc3)C2)cc1C` (stereo not drawn) gave mHTT CaM bind 27.3 and Pf apPOL inh -2.8.
`O=C(C1=CN(c2cc(F)cc(F)c2)c2ccccc2S1(=O)=O)N1CCCCC1` gave mHTT CaM bind 3.8 and Pf apPOL inh 0.8.
For O=C(c1ccc(F)cc1)N1CCC(CCNS(=O)(=O)c2ccc(Cl)cc2)CC1 the results were mHTT CaM bind 55.1* and Pf apPOL inh -0.3.
CCOc1ccc2nc(Cl)c(C3CC(c4ccc(OC)cc4)=NN3S(C)(=O)=O)cc2c1 (stereo not drawn) was read as mHTT CaM bind 3.0 and Pf apPOL inh -0.9.
`CCN(CC)c1ccc2cc(C(=O)NC(C)=O)c(=Nc3ccc(C(C)=O)cc3)oc2c1` gave mHTT CaM bind 5.0 and Pf apPOL inh -1.8.
Screening CNc1nc2c(c(=O)[nH]c(=O)n2C)n1CC(O)COc1ccc(Cl)cc1Cl (stereo not drawn) returned mHTT CaM bind 6.0 and Pf apPOL inh 11.7.
Screening N#Cc1ccc(C(=O)Nc2nnc3ccccn23)cc1 returned mHTT CaM bind 33.4 and Pf apPOL inh -4.7.
For COc1ccc(C2=NNC(c3ccc(Br)cc3)C2)c(O)c1 (stereo not drawn) the results were mHTT CaM bind 47.0 and Pf apPOL inh -6.8.
C#CCOc1c(Cl)cc(/C=C2\C(=O)ON=C2C)cc1OCC was read as mHTT CaM bind 22.0 and Pf apPOL inh -0.6.
Screening COc1ccc(OC)c(N(CC(=O)Nc2cccc(C(C)=O)c2)S(=O)(=O)c2ccccc2)c1 returned mHTT CaM bind 1.8 and Pf apPOL inh 1.1.
`CCOc1cccc2c1OC(c1cccc(F)c1)N1N=C(c3ccco3)CC21` (stereo not drawn) gave mHTT CaM bind 35.0 and Pf apPOL inh -20.7.
CN1C(=O)C2(NN=C(c3ccccc3)S2)c2cc(Br)ccc21 (stereo not drawn) was read as mHTT CaM bind 100.0* and Pf apPOL inh -3.3.
For N#C/C(=C\c1ccc(Br)cc1)c1nc(C2CC2)cs1 the results were mHTT CaM bind -41.3 and Pf apPOL inh -2.6.
`O=C(Cn1c(=O)n(-c2ccccc2)c2ncccc21)Nc1ccccc1` gave mHTT CaM bind -3.6 and Pf apPOL inh 1.6.
For Cc1cccc(CNC(=O)c2nn(C)c3c2CN(C(=O)Cc2cccs2)CC3)c1 the results were mHTT CaM bind 68.8* and Pf apPOL inh -10.2.
Screening O=C(On1c(-c2ccccc2)nc2ccccc2c1=O)c1ccco1 returned mHTT CaM bind 100.1* and Pf apPOL inh -9.6.
CC(=O)N1CCc2cc(Br)cc(S(=O)(=O)NCCc3cccc(C)c3)c21 was read as mHTT CaM bind 55.0* and Pf apPOL inh -6.9.
Screening c1ccc(C2C3=C(CCCC3)Nc3nc4ccccc4n32)cc1 (stereo not drawn) returned mHTT CaM bind 100.0* and Pf apPOL inh 0.3.
`Cc1cc(N2CCOCC2)nc2ccc(NC(=O)CCC(=O)Nc3ccc(F)c(Cl)c3)cc12` gave mHTT CaM bind 40.0 and Pf apPOL inh -5.1.
O=C(Nc1cccc(Cl)c1)c1cc(S(=O)(=O)NCCc2ccc(Cl)cc2)ccc1F was read as mHTT CaM bind 80.0* and Pf apPOL inh -7.9.
O=S1(=O)CCC(NS(=O)(=O)c2ccc(-c3ccccn3)s2)C1 (stereo not drawn) was read as Pf apPOL inh -12.2.
Fc1cccc(CN2CCc3nc(Nc4ccc5c(c4)OCO5)ncc3C2)c1 was read as mHTT CaM bind 18.2 and Pf apPOL inh -4.9.
N#C/C(=C\c1cccc([N+](=O)[O-])c1)c1nc(-c2ccc(Cl)cc2Cl)cs1 was read as mHTT CaM bind 3.3 and Pf apPOL inh -2.9.
COc1cc(O)c(C(CC(=O)N2CCN(c3ccccc3)CC2)c2ccc(N(C)C)cc2)c(OC)c1 (stereo not drawn) was read as mHTT CaM bind 73.7* and Pf apPOL inh -6.4.

High-throughput results as filed in PubChem BioAssay.
